# Assay results from PubChem BioAssay (NCI).
# This is part of a sample that, as a whole, favours compounds with a hit. Of some 83,000 tested, about 20% had one in any assay.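 Note: values are percent growth. 100 is the growth of untreated cells, values between 100 and 0 indicate rising inhibition; between -100 and 0 indicates cell death.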 Active and inactive are the calls of the source. How the source made its calls: active means growth percent below 10; inactive means the rest.
# System: SK-MEL-2 melanoma
# Assay: NCI-60 one-dose screen, 48 h (100 = growth as untreated, 0 = no growth, -100 = all killed)
# Details: 10 µM unless noted
row,Structure (SMILES),growth
1,NC(=O)CNc1ccc([As]=[As]c2ccc(NCC(N)=O)cc2)cc1 (centres undefined),33.8% (inactive)
2,C/C(=C\c1ccn(-c2ccc(N)cc2)n1)[C@@H]1C[C@@H]2O[C@]2(C)CCC[C@H](C)[C@H](O)[C@@H](C)C(=O)C(C)(C)[C@@H](O)CC(=O)O1,35.8% (inactive)
3,CC1(C)N=C(N)N=C(N)N1c1ccc(OCCCNC(=O)Nc2ccc(S(=O)(=O)F)cc2)c(Cl)c1,53.3% (inactive)
4,c1ccc(COc2ccc3[nH]cc(CCN(Cc4ccccc4)Cc4ccccc4)c3c2)cc1,93.6% (inactive)
5,O=[As](O)(O)c1ccccc1[As](=O)(O)O,119% (inactive)
6,C1CCC([PH+](C2CCCCC2)C2CCCCC2[PH+](C2CCCCC2)C2CCCCC2)CC1.[Au].[CH-]1CCCCC1CC1CCCC[N-]1 (centres undefined),-55.7% (active)
7,CCCC(=O)O[C@@H]1C[C@H]2C[C@@H](O[C@@H]3O[C@@H](C)[C@@H](O)[C@@H](O)[C@H]3OC)C[C@@H](C[C@@H](C)/C=C/C=C\C[C@@H]3O[C@@H](C[C@@H]3C)[C@@H](O)C[C@H]3C[C@@]1(O)C(=O)O3)O2,57.8% (inactive)
8,CC[S][Hg][Cl],105% (inactive)
9,COc1cccc2c1c(C(=O)c1ccco1)cn2Cc1ccc(F)cc1,73.8% (inactive)
10,CC(=O)c1ccc(C(=O)NCC2CCC3(CC2)OOC2(CCCCC2)OO3)cc1,76.7% (inactive)
11,O=C(N/N=C/c1ccc(N(CCCl)CCCl)cc1)c1cccc2ccccc12,81.2% (inactive)
12,O=C(CCCCCNC1=CC(=O)c2ccccc2C1=O)NCCC[Te]c1ccccc1,8.28% (active)
13,N#CC1(c2ccccc2)CCN(Cc2ccccc2)CC1,99.6% (inactive)
14,O=P1(NCCCl)OCCCN1CCCl (centres undefined),99.6% (inactive)
15,O=C(CC1(O)C(=O)Nc2ccc(Br)cc21)c1ccc(C(=O)NCC2CCC3(CC2)OOC2(CCCCC2)OO3)cc1 (centres undefined),23.3% (inactive)
16,Cc1ccc(Nc2nc3c(s2)C2=CC[C@@H]4[C@H](CC[C@]5(C)C(=O)CC[C@@H]45)[C@@]2(C)CC3)cc1,46.3% (inactive)
17,C=C1C[C@](OC)([C@H](O)C(=O)N[C@@H](OC)[C@@H]2C[C@@H](O)C(C)(C)[C@@H](C[C@@H](COC)OC)O2)O[C@H](C)[C@@H]1C,-64.8% (active)

row,Structure (SMILES),growth
1,O=C1C2C(C(=O)[N]1[Hg][c]1cccs1)C1(Cl)C(Cl)=C(Cl)C2(Cl)C1(Cl)Cl (centres undefined),54.6% (inactive)
2,COc1ccc(/C=C\c2cc(OC)c(OC)c(OC)c2)cc1NC(=O)/C=C/c1ccc(OC)c(OC)c1,66.9% (inactive)
3,O=C(O)c1c(Cl)n(Cc2ccc(O)cc2)c2ccc(O)cc12,81.6% (inactive)
4,CC(=O)OCc1cc[c]([Hg][Cl])o1,64.9% (inactive)
5,COC(=O)[C@@H](C)C[C@H](Cc1ccccc1)NC(=O)c1csc([C@@H](C[C@H](C(C)C)N(C)C(=O)[C@@H](NC(=O)CN(C)C)C2CC2)OC(C)=O)n1,11.6% (inactive)
6,CC(=O)Nc1nc2c(s1)CC[C@@]1(C)C2=CC[C@H]2[C@@H]3CC[C@H](O)[C@@]3(C)CC[C@@H]21,47.4% (inactive)
7,COc1ccc(/C(C)=C(\c2ccc(OCCN3CCOCC3)cc2)c2ccc(OC(=O)Cc3ccccc3)cc2)cc1,96.1% (inactive)
8,O=C(O)C(O)C(O)C1[O][Sb]([c]2ccc([N+](=O)[O-])cc2)[O]C1CO (centres undefined),115% (inactive)
9,Fc1c[c-]c(-c2ccccn2)c(F)c1.[CH3-].[Pt+2].c1ccc([PH+](c2ccccc2)c2ccccn2)cc1,-34.1% (active)
10,CCCCCCCCOC(=O)CCN1CC1,119% (inactive)
11,O=C1N[C@@H]2[C@@H](O)[C@@H](O)[C@H](O)C[C@H]2c2cc3c(c(O)c21)OCO3,-63.6% (active)
12,O=P(Oc1ccc(Cl)cc1)(N1CC1)N1CC1,102% (inactive)
13,O=C1CC2(CC3(Cl)C(Cl)=C(Cl)C2(Cl)C3(Cl)Cl)C(=O)O1 (centres undefined),121% (inactive)
14,COc1ccc(/C=C/c2cc(OC)c(OC)c(OC)c2)cc1NC(=O)/C=C/c1ccc(F)cc1,49.6% (inactive)
15,Nc1cc2nc3ccccc3nc2cc1N,107% (inactive)
16,CN[C@@]1(c2ccccc2Cl)CCCC[C@@H]1NCC1CCCO1 (some centres undefined),99.7% (inactive)
17,COc1cc2c(cc1OCCCn1c(-c3ccccn3)nc3ccccc31)N=C[C@@H]1CCCN1C2=O,-71.1% (active)
